This is part of a sample that, as a whole, favours compounds with a hit. Of some 83,000 tested, about 20% had one in any assay.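 Each cell line was grown in a 96-well plate and treated with one concentration of compound for 48 hours. Values below 10 were considered active.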 Values without a mark were called inactive. Active and inactive are the calls of the source.

The source of these data is PubChem BioAssay (NCI).

Test systems include SR leukemia; RPMI-8226 leukemia; OVCAR-8 ovarian; OVCAR-5 ovarian; OVCAR-4 ovarian; SK-OV-3 ovarian; IGROV1 ovarian; OVCAR-3 ovarian; HS 578T breast; NCI/ADR-RES ovarian; T-47D breast; BT-549 breast; MDA-MB-435 melanoma; SW-620 colon; MCF7 breast; HCT-116 colon; HCC-2998 colon; KM12 colon.
Common to all, as to assay: NCI-60 one-dose screen, 48 h (100 = growth as untreated, 0 = no growth, -100 = all killed)
Settings in all cases: 10 µM unless noted

Regarding `CCCn1cnc2c(c1=N)C(c1ccc(OC)cc1)c1sc3c(CC)cccc3c1O2` (stereo unspecified), the growth in the experiment with SR leukemia was 8.89% (active); in the experiment on RPMI-8226 leukemia it was -8.82% (active); with OVCAR-8 ovarian, 26.9%; in the experiment with OVCAR-5 ovarian it was 41.1%; with OVCAR-4 ovarian, 71.8%; with SK-OV-3 ovarian, 42.3%. For the same compound, the growth is 31.9% in the experiment on IGROV1 ovarian; 6% (active) in the experiment with OVCAR-3 ovarian; 18.3% in the experiment on HS 578T breast; 7.77% (active) with NCI/ADR-RES ovarian; 27.9% in the experiment on T-47D breast; 33.3% in the experiment with BT-549 breast. For the same compound, the growth is -44.5% (active) with MDA-MB-435 melanoma; 28.4% with SW-620 colon; 18.4% in the experiment with MCF7 breast; 9.7% (active) in the experiment with HCT-116 colon; 19.2% in the experiment with HCC-2998 colon; 16.8% with KM12 colon.
For the compound `CN1CCN(Cc2ccc(NC(=O)c3cncc(C#Cc4cnc5ccc(OCC6(C)COC6)nn45)c3)cc2C(F)(F)F)CC1`, the growth was -13.9% (active) in the experiment with SR leukemia; -17.7% (active) in the experiment on RPMI-8226 leukemia; -15.3% (active) with OVCAR-8 ovarian; -73.2% (active) in the experiment with OVCAR-5 ovarian; -54.7% (active) in the experiment with OVCAR-4 ovarian; -90.8% (active) with SK-OV-3 ovarian. Besides, the growth with IGROV1 ovarian was -63.8% (active); in the experiment on OVCAR-3 ovarian, -74.5% (active); in the experiment on HS 578T breast, -50.2% (active); in the experiment with NCI/ADR-RES ovarian, -58.1% (active); with T-47D breast, -49.9% (active); in the experiment with BT-549 breast, -62% (active). The growth was -90.9% (active) in the experiment on MDA-MB-435 melanoma; -44.8% (active) in the experiment with SW-620 colon; -76% (active) with MCF7 breast; -75.5% (active) in the experiment on HCT-116 colon; -89.6% (active) in the experiment on HCC-2998 colon; -82.1% (active) with KM12 colon.
Take `COC(=O)C[Se]C(=O)Cc1c(C)n(C(=O)c2ccc(Cl)cc2)c2ccc(OC)cc12`: the growth in the experiment with SR leukemia is 16.4%; in the experiment on RPMI-8226 leukemia, 90.8%; with OVCAR-8 ovarian, 41.4%; with OVCAR-5 ovarian it was 15.4%; with OVCAR-4 ovarian it was 40.6%; in the experiment with SK-OV-3 ovarian it was 118%. Also, the growth is 16.8% in the experiment with IGROV1 ovarian; 44.7% in the experiment on OVCAR-3 ovarian; 29.8% with HS 578T breast; 9.78% (active) in the experiment on NCI/ADR-RES ovarian; 83% with T-47D breast; 102% in the experiment on BT-549 breast. Also, the growth with MDA-MB-435 melanoma is 39.6%; with SW-620 colon, 62.4%; in the experiment on MCF7 breast, 28.2%; with HCT-116 colon it was 4.82% (active); with HCC-2998 colon, 58.3%; with KM12 colon, 26.4%.
With `C[C@H]1c2[nH]c3ccccc3c2C[C@H]2C(=O)N(CCCCCCC(=O)NO)CC(=O)N21`, the growth in the experiment on SR leukemia is 30.8%; in the experiment on RPMI-8226 leukemia, 73.8%; in the experiment on OVCAR-8 ovarian, 64.5%; with OVCAR-5 ovarian, 80.7%; in the experiment with OVCAR-4 ovarian, 97.1%; in the experiment with SK-OV-3 ovarian, 101%. Also, the growth in the experiment on IGROV1 ovarian was 93%; in the experiment with OVCAR-3 ovarian, 79.9%; with HS 578T breast it was 66.7%; with NCI/ADR-RES ovarian, 106%; with T-47D breast, 61%; with BT-549 breast, 96.5%. In addition, the growth with MDA-MB-435 melanoma is 84%; in the experiment with SW-620 colon, 80.5%; in the experiment on MCF7 breast it was 70.8%; in the experiment on HCT-116 colon, 72.8%; in the experiment on HCC-2998 colon it was 114%; in the experiment with KM12 colon, 84.1%.
Consider `Nc1cc(F)ccc1NC(=O)c1ccc(NC(=O)C/C=C/c2cccnc2)cc1`, for which the growth in the experiment with SR leukemia was 29.3%; in the experiment with RPMI-8226 leukemia, 6.2% (active); with OVCAR-8 ovarian, 29.9%; in the experiment on OVCAR-5 ovarian, 37.2%; in the experiment on OVCAR-4 ovarian, 48%; with SK-OV-3 ovarian it was 54.5%. Moreover, the growth with IGROV1 ovarian was 27.9%; with OVCAR-3 ovarian, 45.1%; in the experiment with HS 578T breast, 49%; in the experiment with NCI/ADR-RES ovarian, 51%; with T-47D breast, 22.7%; in the experiment on BT-549 breast it was 26.1%. The growth was 28% in the experiment on MDA-MB-435 melanoma; 17.6% in the experiment on SW-620 colon; 33% in the experiment on MCF7 breast; 9.59% (active) with HCT-116 colon; 52.8% with HCC-2998 colon; 41.5% in the experiment with KM12 colon.
For `CN(C)C(=O)c1cc(-c2ccc3ncnc(NCc4ccccc4)c3c2)cnc1N`, the growth is 89.3% with SR leukemia; 50.5% in the experiment with RPMI-8226 leukemia; 97.3% in the experiment with OVCAR-8 ovarian; 62.9% with OVCAR-5 ovarian; 80.7% in the experiment on OVCAR-4 ovarian; 110% with SK-OV-3 ovarian. Moreover, the growth in the experiment with IGROV1 ovarian is 34.2%; with OVCAR-3 ovarian, 85.1%; in the experiment with HS 578T breast, 81.8%; in the experiment on NCI/ADR-RES ovarian it was 104%; in the experiment with T-47D breast it was 62%; in the experiment with BT-549 breast it was 111%. For the same compound, the growth in the experiment on MDA-MB-435 melanoma was 99.2%; in the experiment on SW-620 colon, 102%; with MCF7 breast, 77.5%; in the experiment on HCT-116 colon, 101%; in the experiment on HCC-2998 colon, 102%; with KM12 colon, 101%.
As for `CN(Cc1ccccc1)S(=O)(=O)/N=C1\NC(=O)NC1=C(Cl)Cl`, the growth is -0.359% (active) in the experiment on SR leukemia; -1.12% (active) with RPMI-8226 leukemia; 93.9% in the experiment on OVCAR-8 ovarian; 11.9% in the experiment with OVCAR-5 ovarian; 91.8% in the experiment with OVCAR-4 ovarian; 110% in the experiment with SK-OV-3 ovarian. Also, the growth with IGROV1 ovarian is 3.38% (active); with OVCAR-3 ovarian it was -81.7% (active); in the experiment on HS 578T breast it was 96.7%; in the experiment with NCI/ADR-RES ovarian, 81.5%; in the experiment on T-47D breast, 56.8%; with BT-549 breast, 94.6%. Besides, the growth in the experiment on MDA-MB-435 melanoma was 79.6%; with SW-620 colon, -49.5% (active); in the experiment with MCF7 breast it was 12.6%; in the experiment on HCT-116 colon it was 21.3%; with HCC-2998 colon, 71.8%; with KM12 colon, 4.88% (active).
As to `C#Cc1ccc(C(=O)NCc2ccc(/C=C/C(=O)c3nccn3C)cc2)cc1`, the growth was 4.33% (active) in the experiment with SR leukemia; 6.86% (active) with RPMI-8226 leukemia; 26.9% with OVCAR-8 ovarian; 26.8% in the experiment on OVCAR-5 ovarian; 39% in the experiment on OVCAR-4 ovarian; 50.2% in the experiment on SK-OV-3 ovarian. In addition, the growth in the experiment with IGROV1 ovarian was 13.1%; in the experiment with OVCAR-3 ovarian it was 17.8%; in the experiment on HS 578T breast it was 22.6%; in the experiment with NCI/ADR-RES ovarian, 9.5% (active); with T-47D breast it was 34%; in the experiment on BT-549 breast, 51%. For the same compound, the growth in the experiment on MDA-MB-435 melanoma is 26.2%; in the experiment on SW-620 colon, 10.5%; in the experiment with MCF7 breast it was 12.2%; with HCT-116 colon it was 14%; in the experiment with HCC-2998 colon, 9.76% (active); with KM12 colon, 15.5%.
Take `CN(C)CCNC(=O)c1ccc(-c2nc3ccc4[nH]ncc4c3c3c2CCC3)cc1`: the growth is -1.05% (active) in the experiment with SR leukemia; -15.7% (active) with RPMI-8226 leukemia; 9.58% (active) with OVCAR-8 ovarian; 21.4% with OVCAR-5 ovarian; 10.2% in the experiment with OVCAR-4 ovarian; 0.409% (active) in the experiment with SK-OV-3 ovarian. The growth is 1.06% (active) in the experiment on IGROV1 ovarian; 2.15% (active) in the experiment with OVCAR-3 ovarian; -25% (active) with HS 578T breast; 81.3% in the experiment with NCI/ADR-RES ovarian; 32.8% with T-47D breast; -19.5% (active) in the experiment on BT-549 breast. In addition, the growth is 22.2% in the experiment with MDA-MB-435 melanoma; 3.38% (active) in the experiment with SW-620 colon; 1.36% (active) in the experiment on MCF7 breast; 2.43% (active) in the experiment with HCT-116 colon; 2.85% (active) with HCC-2998 colon; 4.08% (active) in the experiment on KM12 colon.
Regarding `O=C(O)c1ccc(-n2cc(CNc3cc(F)c(F)c(F)c3)c(-c3cccc(F)c3)n2)cc1`, the growth is 80.4% in the experiment on SR leukemia; 86.7% in the experiment with RPMI-8226 leukemia; 82.8% in the experiment on OVCAR-8 ovarian; 107% in the experiment on OVCAR-5 ovarian; 95.5% in the experiment with OVCAR-4 ovarian; 113% in the experiment with SK-OV-3 ovarian. Besides, the growth was 98.8% in the experiment with IGROV1 ovarian; 96.1% in the experiment with OVCAR-3 ovarian; 102% in the experiment with HS 578T breast; 90.8% in the experiment with NCI/ADR-RES ovarian; 81.6% in the experiment on T-47D breast; 107% in the experiment on BT-549 breast. In addition, the growth in the experiment on MDA-MB-435 melanoma was 99.8%; in the experiment on SW-620 colon, 105%; in the experiment with MCF7 breast, 41%; in the experiment with HCT-116 colon, 86.2%; in the experiment on HCC-2998 colon, 87.5%; in the experiment with KM12 colon it was 96.8%.
As for `COc1ccc(Cn2cc3c(c2-c2cc(OC)c(OC)c(OC)c2)CCc2c(CN4CCCC4)noc2-3)cc1`, the growth in the experiment with SR leukemia was 29%; with RPMI-8226 leukemia, 21%; in the experiment on OVCAR-8 ovarian it was 42.5%; in the experiment with OVCAR-5 ovarian, 27.9%; with OVCAR-4 ovarian it was 55.2%; in the experiment with SK-OV-3 ovarian it was 41%. Further, the growth in the experiment with IGROV1 ovarian is 29.9%; in the experiment on OVCAR-3 ovarian, -16% (active); in the experiment on HS 578T breast it was 10.3%; in the experiment on NCI/ADR-RES ovarian, 9.19% (active); with T-47D breast, 42.9%; in the experiment with BT-549 breast it was 76%. Also, the growth was -39.2% (active) with MDA-MB-435 melanoma; 26.4% in the experiment on SW-620 colon; 15.5% in the experiment with MCF7 breast; 18% in the experiment with HCT-116 colon; 24.9% in the experiment on HCC-2998 colon; 14.9% with KM12 colon.
In the case of `Cc1cc(C)n(C(=O)c2sc(=S)n(-c3ccccc3)c2N=Nc2c(N)n[nH]c2N)n1`, the growth is 86.4% in the experiment on SR leukemia; 108% in the experiment with RPMI-8226 leukemia; 101% with OVCAR-8 ovarian; 101% in the experiment with OVCAR-5 ovarian; 115% in the experiment on OVCAR-4 ovarian; 109% with SK-OV-3 ovarian. The growth in the experiment with IGROV1 ovarian was 99.8%; with OVCAR-3 ovarian, 119%; in the experiment with HS 578T breast, 113%; with NCI/ADR-RES ovarian, 115%; in the experiment on T-47D breast, 117%; in the experiment with BT-549 breast it was 107%. Also, the growth in the experiment with MDA-MB-435 melanoma is 104%; in the experiment with SW-620 colon, 102%; in the experiment with MCF7 breast, 96.7%; in the experiment with HCT-116 colon, 100%; with HCC-2998 colon it was 110%; in the experiment on KM12 colon it was 107%.
